From PubChem BioAssay AID743295 (Broad Institute, 2014)
Potency and affinity values are given separately. Calls of active or inactive are those of the source.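 The calls were made as follows: active = compounds lowering caspase 7 signal with dose, half-maximal concentration at most twice the top valid dose; inconclusive = flat fit with 30 to 70% inhibition, or poor fit; inactive = the rest.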

target: Caspase-7 (Homo sapiens) (UniProt P55210); experiment: human caspase-7 inhibitors, dose response, selectivity assay for caspase-6 inhibitor project, biochemical, DEVD-R110 fluorescence, cherry-pick (AID 743295); settings: purified caspase-7, DEVD-R110 cleavage fluorescence; series mostly up to 35 µM
Sequence (P55210 whole entry, looked up): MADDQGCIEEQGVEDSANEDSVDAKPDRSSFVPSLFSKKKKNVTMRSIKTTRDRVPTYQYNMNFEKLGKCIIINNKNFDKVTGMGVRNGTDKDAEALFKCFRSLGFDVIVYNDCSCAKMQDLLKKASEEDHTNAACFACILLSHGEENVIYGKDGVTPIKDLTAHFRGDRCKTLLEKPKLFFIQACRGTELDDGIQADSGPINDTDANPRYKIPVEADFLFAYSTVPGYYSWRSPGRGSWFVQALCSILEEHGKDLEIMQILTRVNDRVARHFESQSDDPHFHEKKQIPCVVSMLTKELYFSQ

outcome, inactive:
Nc1cc(S(=O)(=O)O)cc([N+](=O)[O-])c1O
O=C(COC(=O)c1ccc([N+](=O)[O-])s1)Nc1ccc(F)cc1
Nc1ccc(Nc2ccccc2)c(S(=O)(=O)O)c1
CNS(=O)(=O)c1cccc(C(=O)OCC(=O)N2c3ccccc3NC(=O)C2(C)C)c1
CCCc1nc2c(=O)n(C)c(=O)nc-2n(C)n1
O=C(Nc1ccc2nc3n(c(=O)c2c1)CCCCC3)c1c(F)ccc([N+](=O)[O-])c1F
C/C(CC(=O)N1CCCC1)=N\NC(=O)c1cc2ccccc2cc1O
COCCN(C(=O)COC(=O)c1cc2c(s1)CCC2)c1c(N)n(Cc2ccccc2)c(=O)[nH]c1=O
Cc1c(CCC(=O)O)c(=O)oc2c(C)c(OCc3ccccc3Cl)ccc12
CCOC(=O)[C@H](Cc1c[nH]c2ccccc12)NC(=O)CN=[N+]=[N-]
Cn1cnnc1SCC(=O)Nc1ncc([N+](=O)[O-])s1
O=C(O)Cc1ccc(-n2cccc2)cc1
Cc1cc(C=O)c(C)n1-c1cc(C(=O)O)cc(C(=O)O)c1
O=P(c1ccccc1)(c1ccccc1)c1cc(S(=O)(=O)O)ccc1O
COc1cc(-c2ccc(Nc3ccccc3C(=O)O)c(OC)c2)ccc1Nc1ccccc1C(=O)O
COc1cc(NC(=O)COC(=O)c2ccc([N+](=O)[O-])s2)cc(OC)c1OC
Oc1cc(NCCc2cccnc2)cc2cccnc12
CO[C@H]1CN(C)C(=O)c2cc(NC(C)=O)ccc2OC[C@@H](C)N(C(=O)CC2CC2)C[C@H]1C
Cc1ccc(S(=O)(=O)Nc2csc(C)c2C(=O)O)cc1
